The campaign covered roughly 5,500 compounds. About 2,000 (36%) were called active. About 18% were inconclusive and are not listed. Rule as the data show it: active = normalized growth mostly below about 0.91 (no sharp cut-off); inconclusive = no clear call, values can overlap the other calls; inactive = mostly above about 0.92. Some of the results follow.
Assay: chemical genetic growth profiling, strain panel (AID 1159580);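 also: tested at 20 µM; growth read once vehicle control cultures reached saturation at 30 °C; 1 = growth at the plate median or of vehicle wells; lower values mean less growth of the strain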
Settings: growth OD

Measured: normalized growth

NC[C@H](O)c1ccc(O)c(O)c1
active: S. cerevisiae deletion strains, locus YMR058W, strain fet3, active compounds read low 0.841
inactive: S. cerevisiae deletion strains, locus YJR066W, strain TOR1, active compounds read low 0.934 | S. cerevisiae deletion strains, locus YJR075W, strain HOC1, active compounds read low 1.02 | S. cerevisiae deletion strains, locus YKL009W, strain mrt4, active compounds read low 1 | S. cerevisiae deletion strains, locus YKL068W, active compounds read low 1.01 | S. cerevisiae deletion strains, locus YKL085W, strain MDH1 (second series), active compounds read low 1.01 | S. cerevisiae deletion strains, locus YKL085W, strain MDH1, active compounds read low 1.01 | S. cerevisiae deletion strains, locus YKL160W, strain elf1, active compounds read low 1.02 | S. cerevisiae deletion strains, locus YKL190W, strain CNB1, active compounds read low 1.01 | S. cerevisiae deletion strains, locus YKR001C, strain vps1, active compounds read low 0.999 | S. cerevisiae deletion strains, locus YKR026C, strain gcn3, active compounds read low 1 | S. cerevisiae deletion strains, locus YKR091W, strain srl3, active compounds read low 1.01 | S. cerevisiae deletion strains, locus YLL001W, strain dnm1, active compounds read low 1.02 | S. cerevisiae deletion strains, locus YLL026W, active compounds read low 1.02 | S. cerevisiae deletion strains, locus YLL041C, strain sdh2, active compounds read low 1 | S. cerevisiae deletion strains, locus YLR027C, strain aat2, active compounds read low 1.01 | S. cerevisiae deletion strains, locus YLR039C, strain RIC1, active compounds read low 1 | S. cerevisiae deletion strains, locus YLR058C, strain SHM2, active compounds read low 1.01 | S. cerevisiae deletion strains, locus YLR102C, strain apc9, active compounds read low 1.02 | S. cerevisiae deletion strains, locus YLR113W, strain HOG1, active compounds read low 0.97 | S. cerevisiae deletion strains, locus YLR221C, strain rsa3, active compounds read low 1.01 | S. cerevisiae deletion strains, locus YLR258W, strain gsy2, active compounds read low 1.01 | S. cerevisiae deletion strains, locus YLR262C, strain YPT6 (second series), active compounds read low 1.02 | S. cerevisiae deletion strains, locus YLR262C, strain YPT6, active compounds read low 1.04 | S. cerevisiae deletion strains, locus YLR268W, strain sec22, active compounds read low 1.04 | S. cerevisiae deletion strains, locus YLR320W, strain mms22, active compounds read low 1.04 | S. cerevisiae deletion strains, locus YLR330W, strain CHS5, active compounds read low 1.01 | S. cerevisiae deletion strains, locus YLR342W, strain FKS1 (second series), active compounds read low 1.01 | S. cerevisiae deletion strains, locus YLR342W, strain FKS1, active compounds read low 1.01 | S. cerevisiae deletion strains, locus YLR357W, strain rsc2, active compounds read low 0.938 | S. cerevisiae deletion strains, locus YLR370C, strain arc18, active compounds read low 1.01 | S. cerevisiae deletion strains, locus YLR371W, strain rom2, active compounds read low 1.03 | S. cerevisiae deletion strains, locus YLR384C, strain iki3, active compounds read low 1 | S. cerevisiae deletion strains, locus YLR418C, strain cdc73, active compounds read low 1 | S. cerevisiae deletion strains, locus YML016C, strain PPZ1, active compounds read low 1 | S. cerevisiae deletion strains, locus YML032C, strain rad52, active compounds read low 1.02 | S. cerevisiae deletion strains, locus YML120C, strain ndi1, active compounds read low 1 | S. cerevisiae deletion strains, locus YML124C, strain tub3, active compounds read low 1.01 | S. cerevisiae deletion strains, locus YMR078C, strain ctf18, active compounds read low 1.02 | S. cerevisiae deletion strains, locus YMR125W, strain sto1, active compounds read low 0.952 | S. cerevisiae deletion strains, locus YMR129W, active compounds read low 0.993 | S. cerevisiae deletion strains, locus YMR205C, strain PFK2, active compounds read low 1.06 | S. cerevisiae deletion strains, locus YMR223W, strain ubp8, active compounds read low 0.99 | S. cerevisiae deletion strains, locus YMR231W, strain pep5, active compounds read low 0.995 | S. cerevisiae deletion strains, locus YMR263W, strain SAP30, active compounds read low 1.01 | S. cerevisiae deletion strains, locus YMR307W, strain GAS1, active compounds read low 0.979 | S. cerevisiae deletion strains, locus YNL067W, strain RPL9B, active compounds read low 1.01 | S. cerevisiae deletion strains, locus YNL071W, strain lat1, active compounds read low 0.997 | S. cerevisiae deletion strains, locus YNL183C, strain NPR1, active compounds read low 0.948 | S. cerevisiae deletion strains, locus YNL209W, strain ssb2, active compounds read low 0.999 | S. cerevisiae deletion strains, locus YNL233W, strain BNI4, active compounds read low 1.01 | S. cerevisiae deletion strains, locus YNL248C, strain rpa49, active compounds read low 0.978 | S. cerevisiae deletion strains, locus YNL250W, strain rad50, active compounds read low 1.01 | S. cerevisiae deletion strains, locus YNL271C, strain bni1, active compounds read low 1.01 | S. cerevisiae deletion strains, locus YNL298W, strain CLA4, active compounds read low 1 | S. cerevisiae deletion strains, locus YNL307C, strain MCK1, active compounds read low 1.02 | S. cerevisiae deletion strains, locus YNL322C, strain KRE1 (second series), active compounds read low 1.01 | S. cerevisiae deletion strains, locus YNR049C, strain mso1, active compounds read low 1.01 | S. cerevisiae deletion strains, locus YNR052C, strain pop2, active compounds read low 1.01 | S. cerevisiae deletion strains, locus YOL006C, strain TOP1, active compounds read low 0.941 | S. cerevisiae deletion strains, locus YOL012C, strain htz1 1.04 | S. cerevisiae deletion strains, locus YOL147C, strain pex11, active compounds read low 1.01 | S. cerevisiae deletion strains, locus YOR001W, strain rrp6, active compounds read low 0.969 | S. cerevisiae deletion strains, locus YOR061W, strain CKA2, active compounds read low 1.01 | S. cerevisiae deletion strains, locus YOR069W, strain VPS5, active compounds read low 1.01 | S. cerevisiae deletion strains, locus YOR070C, strain gyp1, active compounds read low 1 | S. cerevisiae deletion strains, locus YOR080W, strain dia2, active compounds read low 1.01 | S. cerevisiae deletion strains, locus YOR083W, strain WHI5, active compounds read low 1.05 | S. cerevisiae deletion strains, locus YOR106W, strain vam3, active compounds read low 1.04 | S. cerevisiae deletion strains, locus YOR136W, strain idh2, active compounds read low 1.02 | S. cerevisiae deletion strains, locus YOR144C, strain elg1, active compounds read low 1.01 | S. cerevisiae deletion strains, locus YOR184W, strain ser1, active compounds read low 1.06 | S. cerevisiae deletion strains, locus YOR231W, strain MKK1, active compounds read low 1 | S. cerevisiae deletion strains, locus YOR265W, strain rbl2, active compounds read low 1.01 | S. cerevisiae deletion strains, locus YOR270C, strain vph1, active compounds read low 0.944 | S. cerevisiae deletion strains, locus YOR290C, strain snf2, active compounds read low 1.01 | S. cerevisiae deletion strains, locus YOR316C, strain cot1, active compounds read low 1.01 | S. cerevisiae deletion strains, locus YPL051W, strain arl3, active compounds read low 0.99 | S. cerevisiae deletion strains, locus YPL078C, strain atp4, active compounds read low 1.01 | S. cerevisiae deletion strains, locus YPL106C, strain sse1, active compounds read low 1 | S. cerevisiae deletion strains, locus YPL240C, strain hsp82, active compounds read low 0.994 | S. cerevisiae deletion strains, locus YPL241C, strain CIN2, active compounds read low 1.01 | S. cerevisiae deletion strains, locus YPL256C, strain CLN2, active compounds read low 0.961 | S. cerevisiae deletion strains, locus YPR119W, strain clb2, active compounds read low 1.02 | S. cerevisiae deletion strains, locus YPR141C, strain kar3, active compounds read low 1.01 | S. cerevisiae deletion strains, locus YPR163C, strain tif3, active compounds read low 1.01 | S. cerevisiae deletion strains, locus YPR167C, strain met16, active compounds read low 1.02 | S. cerevisiae deletion strains, strain wtn01, active compounds read low 1.02 | S. cerevisiae strains, strain wild type, active compounds read low 1.01
